# In PubChem BioAssay AID1159580 (chemical genetic matrix, 2015):
# Values joined by “and” are separate entries in the source; they are usually repeats but may differ in a detail not shown here. Equal entries are not always repeated. Hit rate of the full screen: of about 5,500 compounds, about 2,000 (36%) were called active. Roughly 18% stayed inconclusive and do not appear here. Rule as the data show it: active = normalized growth mostly below about 0.91 (no sharp cut-off); inconclusive = no clear call, values can overlap the other calls; inactive = mostly above about 0.92. Some of the results follow. Some structures have more than one record in an assay (separate samples or runs), and their calls can disagree.
# Test: chemical genetic growth profiling, strain panel (AID 1159580);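 also: tested at 20 µM; growth read once vehicle control cultures reached saturation at 30 °C; 1 = growth at the plate median or of vehicle wells; lower values mean less growth of the strain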
# Settings: growth OD
smiles,measurement,setting,value
O=C1CCc2cc(OCCCCc3nnnn3C3CCCCC3)ccc2N1,normalized growth,"S. cerevisiae deletion strains, locus YKL009W, strain mrt4, stronger effect = lower value",1 (inactive)
same,normalized growth,"S. cerevisiae deletion strains, locus YKL068W, stronger effect = lower value",1 (inactive)
same,normalized growth,"S. cerevisiae deletion strains, locus YKL085W, strain MDH1 (second series), stronger effect = lower value",1.01 (inactive)
same,normalized growth,"S. cerevisiae deletion strains, locus YKL085W, strain MDH1, stronger effect = lower value",1.01 (inactive)
same,normalized growth,"S. cerevisiae deletion strains, locus YKL160W, strain elf1, stronger effect = lower value",0.987 (inactive)
same,normalized growth,"S. cerevisiae deletion strains, locus YKL190W, strain CNB1, stronger effect = lower value",1.01 (inactive)
same,normalized growth,"S. cerevisiae deletion strains, locus YKR001C, strain vps1, stronger effect = lower value",0.993 (inactive)
same,normalized growth,"S. cerevisiae deletion strains, locus YKR026C, strain gcn3, stronger effect = lower value",0.979 (inactive)
same,normalized growth,"S. cerevisiae deletion strains, locus YKR091W, strain srl3, stronger effect = lower value",0.99 (inactive)
same,normalized growth,"S. cerevisiae deletion strains, locus YLL001W, strain dnm1, stronger effect = lower value",0.984 (inactive)
same,normalized growth,"S. cerevisiae deletion strains, locus YLL026W, stronger effect = lower value",0.993 (inactive)
same,normalized growth,"S. cerevisiae deletion strains, locus YLL041C, strain sdh2, stronger effect = lower value",0.991 (inactive)
same,normalized growth,"S. cerevisiae deletion strains, locus YLR027C, strain aat2, stronger effect = lower value",0.978 (inactive)
same,normalized growth,"S. cerevisiae deletion strains, locus YLR039C, strain RIC1, stronger effect = lower value",0.972 (inactive)
same,normalized growth,"S. cerevisiae deletion strains, locus YLR058C, strain SHM2, stronger effect = lower value",1.01 (inactive)
same,normalized growth,"S. cerevisiae deletion strains, locus YLR102C, strain apc9, stronger effect = lower value",0.999 (inactive)
same,normalized growth,"S. cerevisiae deletion strains, locus YLR113W, strain HOG1, stronger effect = lower value",0.983 (inactive)
same,normalized growth,"S. cerevisiae deletion strains, locus YLR221C, strain rsa3, stronger effect = lower value",0.984 (inactive)
same,normalized growth,"S. cerevisiae deletion strains, locus YLR258W, strain gsy2, stronger effect = lower value",0.986 (inactive)
same,normalized growth,"S. cerevisiae deletion strains, locus YLR262C, strain YPT6 (second series), stronger effect = lower value",0.876 (inactive)
same,normalized growth,"S. cerevisiae deletion strains, locus YLR262C, strain YPT6, stronger effect = lower value",0.998 (inactive)
same,normalized growth,"S. cerevisiae deletion strains, locus YLR268W, strain sec22, stronger effect = lower value",0.999 (inactive)
same,normalized growth,"S. cerevisiae deletion strains, locus YLR320W, strain mms22, stronger effect = lower value",0.976 (inactive)
same,normalized growth,"S. cerevisiae deletion strains, locus YLR330W, strain CHS5, stronger effect = lower value",1.01 (inactive)
same,normalized growth,"S. cerevisiae deletion strains, locus YLR342W, strain FKS1 (second series), stronger effect = lower value",0.987 (inactive)
same,normalized growth,"S. cerevisiae deletion strains, locus YLR342W, strain FKS1, stronger effect = lower value",0.985 (inactive)
same,normalized growth,"S. cerevisiae deletion strains, locus YLR357W, strain rsc2, stronger effect = lower value",0.956 (inactive)
same,normalized growth,"S. cerevisiae deletion strains, locus YLR370C, strain arc18, stronger effect = lower value",0.99 (inactive)
same,normalized growth,"S. cerevisiae deletion strains, locus YLR371W, strain rom2, stronger effect = lower value",0.995 (inactive)
same,normalized growth,"S. cerevisiae deletion strains, locus YLR384C, strain iki3, stronger effect = lower value",0.972 (inactive)
same,normalized growth,"S. cerevisiae deletion strains, locus YLR418C, strain cdc73, stronger effect = lower value",1 (inactive)
same,normalized growth,"S. cerevisiae deletion strains, locus YML016C, strain PPZ1, stronger effect = lower value",1.01 (inactive)
same,normalized growth,"S. cerevisiae deletion strains, locus YML032C, strain rad52, stronger effect = lower value",1.02 (inactive)
same,normalized growth,"S. cerevisiae deletion strains, locus YML120C, strain ndi1, stronger effect = lower value",0.994 (inactive)
same,normalized growth,"S. cerevisiae deletion strains, locus YML124C, strain tub3, stronger effect = lower value",0.992 (inactive)
same,normalized growth,"S. cerevisiae deletion strains, locus YMR058W, strain fet3, stronger effect = lower value",1 (inactive)
same,normalized growth,"S. cerevisiae deletion strains, locus YMR078C, strain ctf18, stronger effect = lower value",0.998 (inactive)
same,normalized growth,"S. cerevisiae deletion strains, locus YMR125W, strain sto1, stronger effect = lower value",0.999 (inactive)
same,normalized growth,"S. cerevisiae deletion strains, locus YMR129W, stronger effect = lower value",0.985 (inactive)
same,normalized growth,"S. cerevisiae deletion strains, locus YMR205C, strain PFK2, stronger effect = lower value",0.989 (inactive)
same,normalized growth,"S. cerevisiae deletion strains, locus YMR223W, strain ubp8, stronger effect = lower value",0.991 (inactive)
same,normalized growth,"S. cerevisiae deletion strains, locus YMR231W, strain pep5, stronger effect = lower value",0.996 (inactive)
same,normalized growth,"S. cerevisiae deletion strains, locus YMR263W, strain SAP30, stronger effect = lower value",1.01 (inactive) and 0.0868 (active)
same,normalized growth,"S. cerevisiae deletion strains, locus YMR307W, strain GAS1, stronger effect = lower value",0.946 (inactive) and 0.993 (inactive)
same,normalized growth,"S. cerevisiae deletion strains, locus YNL067W, strain RPL9B, stronger effect = lower value",1.03 (inactive)
same,normalized growth,"S. cerevisiae deletion strains, locus YNL071W, strain lat1, stronger effect = lower value",1 (inactive)
same,normalized growth,"S. cerevisiae deletion strains, locus YNL128W, strain TEP1, stronger effect = lower value",1.01 (inactive)
same,normalized growth,"S. cerevisiae deletion strains, locus YNL153C, strain GIM3, stronger effect = lower value",1.01 (inactive)
same,normalized growth,"S. cerevisiae deletion strains, locus YNL175C, strain NOP13, stronger effect = lower value",1.03 (inactive)
same,normalized growth,"S. cerevisiae deletion strains, locus YNL183C, strain NPR1, stronger effect = lower value",0.966 (inactive)
same,normalized growth,"S. cerevisiae deletion strains, locus YNL197C, strain WHI3, stronger effect = lower value",1.01 (inactive)
same,normalized growth,"S. cerevisiae deletion strains, locus YNL209W, strain ssb2, stronger effect = lower value",0.998 (inactive)
same,normalized growth,"S. cerevisiae deletion strains, locus YNL224C, strain SQS1, stronger effect = lower value",1 (inactive)
same,normalized growth,"S. cerevisiae deletion strains, locus YNL233W, strain BNI4, stronger effect = lower value",1.01 (inactive)
same,normalized growth,"S. cerevisiae deletion strains, locus YNL248C, strain rpa49, stronger effect = lower value",0.999 (inactive)
same,normalized growth,"S. cerevisiae deletion strains, locus YNL250W, strain rad50, stronger effect = lower value",0.992 (inactive)
same,normalized growth,"S. cerevisiae deletion strains, locus YNL271C, strain bni1, stronger effect = lower value",1 (inactive)
same,normalized growth,"S. cerevisiae deletion strains, locus YNL298W, strain CLA4, stronger effect = lower value",1 (inactive)
same,normalized growth,"S. cerevisiae deletion strains, locus YNL307C, strain MCK1, stronger effect = lower value",0.982 (inactive)
same,normalized growth,"S. cerevisiae deletion strains, locus YNL322C, strain KRE1 (second series), stronger effect = lower value",0.988 (inactive)
same,normalized growth,"S. cerevisiae deletion strains, locus YNL322C, strain KRE1, stronger effect = lower value",1.01 (inactive)
same,normalized growth,"S. cerevisiae deletion strains, locus YNR049C, strain mso1, stronger effect = lower value",0.998 (inactive)
same,normalized growth,"S. cerevisiae deletion strains, locus YNR052C, strain pop2, stronger effect = lower value",1 (inactive)
same,normalized growth,"S. cerevisiae deletion strains, locus YOL006C, strain TOP1, stronger effect = lower value",1.01 (inactive)
same,normalized growth,"S. cerevisiae deletion strains, locus YOL012C, strain htz1",1.15 (inactive)
same,normalized growth,"S. cerevisiae deletion strains, locus YOL147C, strain pex11, stronger effect = lower value",0.991 (inactive)
same,normalized growth,"S. cerevisiae deletion strains, locus YOR001W, strain rrp6, stronger effect = lower value",0.992 (inactive)
same,normalized growth,"S. cerevisiae deletion strains, locus YOR061W, strain CKA2, stronger effect = lower value",1 (inactive)
same,normalized growth,"S. cerevisiae deletion strains, locus YOR069W, strain VPS5, stronger effect = lower value",1 (inactive)
same,normalized growth,"S. cerevisiae deletion strains, locus YOR070C, strain gyp1, stronger effect = lower value",0.995 (inactive)
same,normalized growth,"S. cerevisiae deletion strains, locus YOR080W, strain dia2, stronger effect = lower value",0.984 (inactive)
same,normalized growth,"S. cerevisiae deletion strains, locus YOR083W, strain WHI5 (second series), stronger effect = lower value",0.993 (inactive)
same,normalized growth,"S. cerevisiae deletion strains, locus YOR083W, strain WHI5, stronger effect = lower value",0.987 (inactive)
same,normalized growth,"S. cerevisiae deletion strains, locus YOR106W, strain vam3, stronger effect = lower value",0.977 (inactive)
same,normalized growth,"S. cerevisiae deletion strains, locus YOR136W, strain idh2, stronger effect = lower value",0.983 (inactive)
same,normalized growth,"S. cerevisiae deletion strains, locus YOR144C, strain elg1, stronger effect = lower value",0.995 (inactive)
same,normalized growth,"S. cerevisiae deletion strains, locus YOR184W, strain ser1, stronger effect = lower value",1.02 (inactive)
same,normalized growth,"S. cerevisiae deletion strains, locus YOR231W, strain MKK1, stronger effect = lower value",0.974 (inactive)
same,normalized growth,"S. cerevisiae deletion strains, locus YOR265W, strain rbl2, stronger effect = lower value",0.987 (inactive)
same,normalized growth,"S. cerevisiae deletion strains, locus YOR270C, strain vph1, stronger effect = lower value",0.991 (inactive)
same,normalized growth,"S. cerevisiae deletion strains, locus YOR290C, strain snf2, stronger effect = lower value",1 (inactive)
same,normalized growth,"S. cerevisiae deletion strains, locus YOR316C, strain cot1, stronger effect = lower value",1 (inactive)
same,normalized growth,"S. cerevisiae deletion strains, locus YPL051W, strain arl3, stronger effect = lower value",0.983 (inactive)
same,normalized growth,"S. cerevisiae deletion strains, locus YPL055C, strain LGE1, stronger effect = lower value",1.06 (inactive)
same,normalized growth,"S. cerevisiae deletion strains, locus YPL078C, strain atp4, stronger effect = lower value",0.977 (inactive)
same,normalized growth,"S. cerevisiae deletion strains, locus YPL106C, strain sse1, stronger effect = lower value",1.01 (inactive)
same,normalized growth,"S. cerevisiae deletion strains, locus YPL240C, strain hsp82, stronger effect = lower value",0.982 (inactive)
same,normalized growth,"S. cerevisiae deletion strains, locus YPL241C, strain CIN2, stronger effect = lower value",1 (inactive)
same,normalized growth,"S. cerevisiae deletion strains, locus YPL256C, strain CLN2, stronger effect = lower value",0.985 (inactive)
same,normalized growth,"S. cerevisiae deletion strains, locus YPR119W, strain clb2, stronger effect = lower value",0.998 (inactive)
same,normalized growth,"S. cerevisiae deletion strains, locus YPR141C, strain kar3, stronger effect = lower value",1 (inactive)
same,normalized growth,"S. cerevisiae deletion strains, locus YPR163C, strain tif3, stronger effect = lower value",0.978 (inactive)
same,normalized growth,"S. cerevisiae deletion strains, locus YPR167C, strain met16, stronger effect = lower value",0.996 (inactive)
same,normalized growth,"S. cerevisiae deletion strains, strain wtn01, stronger effect = lower value",1.01 (inactive)
same,normalized growth,"S. cerevisiae strains, strain wild type, stronger effect = lower value",1.01 (inactive)
